Screening data as filed in PubChem BioAssay.
HADH2 inh: blocks human hydroxyacyl-CoA dehydrogenase type II; Q99714; recombinant HADH2, NADH fluorescence, beta-hydroxybutyryl-CoA; hit rate 3.4% among 73,000; Potency, µM (highest dose often 57.1 µM), inactives show top-dose activity change, negative = inhibition, most hits filed as inhibitors; further: potency means the concentration at half of the fitted maximal effect; on the % scale 0 is the no-effect control and ±100 the full control effect; nearly all actives have a fitted effect of over 60% in size
Target sequence (Q99714 whole entry, looked up, one chain of several): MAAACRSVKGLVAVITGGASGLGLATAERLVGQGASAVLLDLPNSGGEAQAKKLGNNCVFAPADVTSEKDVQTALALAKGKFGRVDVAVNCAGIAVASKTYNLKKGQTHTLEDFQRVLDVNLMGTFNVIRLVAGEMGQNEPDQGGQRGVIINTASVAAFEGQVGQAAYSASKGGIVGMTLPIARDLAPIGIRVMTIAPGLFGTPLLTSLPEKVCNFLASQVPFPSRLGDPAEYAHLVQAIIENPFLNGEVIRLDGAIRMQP
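NADH fluorescence (ex 360/em 450 nm) read every 30 s for 4 min; activity taken as last-minus-first time point difference. Enzyme 20 nM, NAD+ 1 mM, beta-hydroxybutyryl-CoA 90 uM, pH 9.0 Tris buffer.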
A350 fluor: compound fluoresces in the Alexa 350 spectral region; Compound autofluorescence, 340/450 nm, Alexa 350 dye-equivalents; active compounds read high; max dye-equivalent concentration, M; hit rate 11% among 59,000; AID 590; in the data active means max dye-equivalent concentration above about 10 nM; inconclusive means mostly about 1.1 nM to 9.6 nM
CRE-bla Fsk: modulators of forskolin-stimulated CRE signaling in CHO cells | CHO CRE-bla reporter (cAMP response element driving beta-lactamase), forskolin EC10, beta-lactamase ratio | Potency, µM (series often up to 38.2 µM), for the others: at the top dose activity change, negative = inhibition, actives largely listed as activators | hit rate 2.5% among 71,000 | AID 662; active means well fitted activation curve with a large enough effect in the signal ratio, with a control signal flat, not every such curve was filed as active; inconclusive means small, poorly fitted or top-dose-only effect, or effect the other way, or a change in a side signal; the % refers to the signal ratio; further: potency means the concentration at half of the fitted maximal effect; % of control where 0% means no effect
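Modulation of forskolin-driven signalling is measured in CHO cells carrying a CRE-controlled beta-lactamase reporter. Cells are stimulated with EC10 NKH 477 in the presence of titrated compound for 3 h at 37 °C, then loaded with CCF4 for 2 h at room temperature.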
AID923: qHTS Assay for Allosteric/Competitive Inhibitors of Caspase-1: Spectroscopic Profiling in AFC Spectral Region; compound fluorescence, AFC spectral region (405/520 nm); Potency, µM (top dose mostly 57.5 µM), without a hit: at the top dose fluorescence increase, actives largely listed as activators; hit rate 1.1% among 75,000; further: potency means the concentration at half of the fitted maximal effect; 0% is about no effect
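Baseline compound fluorescence (AFC region, 405 nm ex/520 nm em) taken from the intercept of kinetic reads with 50 nM caspase-1 and 5 uM Ac-WEHD-AFC; normalized to an on-plate AFC standard curve; compounds titrated up to 57 uM.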
4-MU autofl: compound fluoresces in the 4-MU spectral region; max dye-equivalent concentration, M; hit rate 11% among 59,000; compound autofluorescence, 340/450 nm, 4-MU equivalents; active compounds read high; AID 589; in the data active means max dye-equivalent concentration above about 10 nM; inconclusive means mostly about 1.1 nM to 9.6 nM
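Compounds in 100 mM Tris, pH 8.0, sat 15 min at room temperature before fluorescence was read at 340 nm excitation/450 nm emission; a per-plate six-point 4-MU standard curve converted signals to dye-equivalent concentration at each compound concentration.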
HSD17B inh: inhibitors of human HSD17B10 dehydrogenase; hit rate 7.6% among 75,000; Q99714; recombinant HSD17B10, NADH fluorescence kinetic; Potency, µM (titrated, usually from 57.1 µM), without a hit: at the highest dose activity change, negative = inhibition, usual class: inhibitors;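 further: the protocol describes HADH2 (HSD17B10) and not the HSD17B4 of the title; potency means the concentration at half of the fitted maximal effect; on the % scale 0 is the no-effect control and ±100 the full control effect; nearly all actives have a fitted effect of over 70% in size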
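Enzyme plus compound, 15 min room temperature; substrate mix added (NAD+ 1 mM, beta-hydroxybutyryl-CoA 90 uM final); plates read kinetically for NADH fluorescence. HADH2 was His-tagged, E. coli-derived, 20 nM.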
* hit, by the source's call; i = inactive; ? = inconclusive; / = no result given; [ ] = another dose, or the depositor's remark. Sampled rows, rich in hits. Any-hit rate of the full collection: about 14%. Unless noted, the call rests on the fitted dose curve; in most records, active means well fitted curve in the direction sought with a large enough effect; inconclusive means small, poorly fitted or top-dose-only effect, or another doubt; inactive means no such curve, though single readings can be large; an effect the other way counts as inactive or inconclusive.

SMILES	HADH2 inh	A350 fluor	CRE-bla Fsk	AID923	4-MU autofl	HSD17B inh
COc1ccc(-c2nnc(SCC#CCO)o2)cc1OC	0%	i	?	0%	i	?
CCc1nnc(NC(=O)C2CCCN(c3nc(C)cc(C)n3)C2)s1 (stereo not given)	-5%	i	1%	-1%	i	5%
CCOc1ccc2nc(NC(=O)COC)sc2c1	2%	i	13%	-1%	i	0%
O=C(Cn1cnnn1)OCC(=O)c1ccc(Cl)s1	10µM*	?	?	0%	?	13µM*
COc1cc(/C=C\C(=O)N2CCCCC2=O)cc(OC)c1OC	-2%	i	?	/	i	/
COc1cc2c(cc1OC)-c1cc(NC3CC3)nc(=O)n1CC2	-12%	4.6e-08M*	10µM*	-1%	4.6e-08M*	?
CCn1c(CSc2nc(C)cs2)nc2cc(S(=O)(=O)N(C)C)ccc21	-12%	?	9%	0%	?	10%
Cc1nnc(NC(=O)C2CCN(c3cnccn3)CC2)s1	3%	4e-08M*	-13%	1%	2.9e-08M*	-3%
COc1ccc2[nH]c(=O)c(-c3noc(-c4ccccc4)n3)cc2c1	-28%	i	5%	2%	i	8%
COc1ccc(CNc2nc(-c3ccc4c(c3)OCO4)nc3ccccc23)c(OC)c1	-17%	i	?	-3%	i	-1%
C=CCc1ccc(OCC(O)CN2CCCCC2C)c(OC)c1 (stereo not given)	12%	i	?	-2%	i	-1%
Cc1cc(C)cc(-c2nnc(SCC(=O)NCc3cccs3)o2)c1	2%	i	-7%	-3%	i	-2%
COc1ccc(-n2nc3ccc(NS(C)(=O)=O)cc3n2)cc1Cl	?	6.5e-08M*	4%	5%	7.2e-08M*	16µM*
O=c1oc2ccccc2c(O)c1/C=N/c1nc(-c2ccc(O)c(O)c2)cs1	0.2µM*	i	?	-1%[11.5 µM]	i	?
O=C(c1ccncc1)N1CCC2(CC1)CN(c1ccc(-c3ccccc3)cc1)C2	11%	i	-11%	-1%	i	-12%
Cc1cccc(N(C)c2cc(C)nc3nc(C)nn23)c1	-6%	/	?	-1%	/	5%
CC(=O)c1ccc(Nc2nc(C)nc3c2oc2ccccc23)cc1	-1%	1e-07M*	2µM*	-2%	1.1e-07M*	-20%
O=c1oc2ccccc2c(O)c1/C=N/c1ccccn1	-9%	3e-08M*	?	-1%	2.5e-08M*	-13%
O=C(c1ccncc1)N1CCC2(CCCN(c3ccc(-c4ccccc4)cc3)C2)CC1	13%	i	?	1%	i	-2%
COCCn1c(SC(C)C(=O)Nc2ccc3c(c2)OCCO3)nc2ccccc2c1=O (stereo not given)	6%	i	13µM*	-1%	i	-1%
CNC(=O)CSc1nnc(-c2cc(C)cc(C)c2)o1	15%	1.7e-08M*	5%	1%	1.8e-08M*	1%
O=C(c1cc(-c2ccncc2)nc2ccccc12)N1CCN(c2ccc(N3CCOCC3)nn2)CC1	19%	?	?	0%	?	14%
CCOC(=O)c1[nH]c2cc(OC)c(OC)cc2c1NC(=O)C(C)N1CCN(Cc2ccccc2)CC1 (stereo not given)	/	2.5e-08M*	/	/	2.2e-08M*	/
COCCn1c(SCC(=O)N2CCCCC2)nc2ccccc2c1=O	7%	i	8%	-2%	i	-5%
COc1ccc(C2C3=C(CCCC3=O)Nc3nc(SCc4ccccc4)nn32)cc1OC (stereo not given)	?	6.3e-08M*	?	-3%	6.2e-08M*	i
COC(=O)c1[nH]c2cccc(OC)c2c1NC(=O)CCN1CC(C)CC(C)C1 (stereo not given)	-6%	?	4%	-1%	1.5e-08M*	32µM*
COc1ccc2[nH]c(=O)c(CN(C(=O)c3cccnc3)c3ccccc3OC)cc2c1	?	3.5e-07M*	15%	4%	2.7e-07M*	25µM*
